# In all, about 9,900 sequences were measured (“r (bound/input frequency ratio)”: median about 0.7, highest 2% from about 6.5 on). This excerpt belongs to a sample that is enriched for the highest values.
# B1: ENSMUSG00000029028.207|Lrrc47 (ssRNA)
# RNA: GGGAGUUCUACAGUCCGACGAUCGCUUCGAUAUCCGCAUGCUAGUCCUAAGGACCCAGCAGCUGCACAGAGGACUUGGUGGCCCCGUGCCUUGCCAUCUGGCUGAGAAGAGAACCAGACCCUCAGCCUUCCCCCUCGACACCUUCUCGUUGGUGACCUCUGACCUUAAAGGACCAUUUCUACCUUCUGUAAAAGAACACCUGUUUGGGGUUGCGUGCGGCUUUCAUCCUAAGGCCGUGCGAGAGCCGUUAGCUGUCAGAACUAGUGAAGCUCCAGGCUCCUCGUGGCAGACCCUGGACAACGCCUCUUGCGGUCGCACUAGUGUGGAAUUCUCGGGUGUCAAGG
# B2: ENSMUSG00000022095.265|Fam160b2|1:16;55:75;122:126 (ssRNA)
# RNA: GGGAGUUCUACAGUCCGACGAUCGCUUCGAUAUCCGCAUGCUAACACACACACACACACAGAGAGAGAGAGAGAGAGCGAGCUAUGAAUGAAUGUGACACACACACACACACACACACAGAGAGAGAGAGAGAGAGAGAGAGCUGUGAGUACACAUGGGUGCUGCACACGGACAGGAGCAGAUCUUGGUGGAGUGGGUCUACACUUGAGAUUUGUACUCGUUUGAGAGGCUGGGCAAUACUCAAUGCACUUUGGCAUUUGCAUGGUGUCUUCACAACAGCACAGCAAUAAACAUUGUGAUUGUCUCUUGCGGUCGCACUAGUGUGGAAUUCUCGGGUGUCAAGG
# B3: ENSMUSG00000022095.262|Fam160b2 (ssRNA)
# RNA: GGGAGUUCUACAGUCCGACGAUCGCUUCGAUAUCCGCAUGCUAUGAAUGUGAGUGUGUGUGUGUGUGUGUGUGUGUGAGAGAGAGAGAGAGAGAGCGAGCUAUGAAUGAAUGUGAGUGUGUGUGUGUGUGUGUGUGAGAGAGAGAGAGAGAGAGAGAGAGCUGUGAGUACACAUGGGUGCUGGUGUGGGACAGGAGCAGAUCUUGGUGGAGUGGGUCUACACUUGAGAUUUGUACUCGUUUGAGAGGCUGGGCAAUACUCAAUGCACUUUGGCAUUUGCAUGGUGUCUUCACAACAGCACAGCCUCUUGCGGUCGCACUAGUGUGGAAUUCUCGGGUGUCAAGG
# B4: ENSMUSG00000022095.267|Fam160b2 (ssRNA)
# RNA: GGGAGUUCUACAGUCCGACGAUCGCUUCGAUAUCCGCAUGCUAUGUGAGAGAGAGAGAGAGAGAGCGAGCUAUGAAUGAAUGUGAGUGUGUGUGUGUGUGUGUGUGAGAGAGAGAGAGAGAGAGAGAGAGCUGUGAGUACACAUGGGUGCUGGUGUGGGACAGGAGCAGAUCUUGGUGGAGUGGGUCUACACUUGAGAUUUGUACUCGUUUGAGAGGCUGGGCAAUACUCAAUGCACUUUGGCAUUUGCAUGGUGUCUUCACAACAGCACAGCAAUAAACAUUGUGAUUGUGUGGACAUGCUGCUCUUGCGGUCGCACUAGUGUGGAAUUCUCGGGUGUCAAGG
# B5: ENSMUSG00000022095.264|Fam160b2 (ssRNA)
# RNA: GGGAGUUCUACAGUCCGACGAUCGCUUCGAUAUCCGCAUGCUAUGUGUGUGUGUGUGUGUGUGUGAGAGAGAGAGAGAGAGAGCGAGCUAUGAAUGAAUGUGAGUGUGUGUGUGUGUGUGUGUGAGAGAGAGAGAGAGAGAGAGAGAGCUGUGAGUACACAUGGGUGCUGGUGUGGGACAGGAGCAGAUCUUGGUGGAGUGGGUCUACACUUGAGAUUUGUACUCGUUUGAGAGGCUGGGCAAUACUCAAUGCACUUUGGCAUUUGCAUGGUGUCUUCACAACAGCACAGCAAUAAACAUUGUCUCUUGCGGUCGCACUAGUGUGGAAUUCUCGGGUGUCAAGG
# B6: ENSMUSG00000022095.265|Fam160b2 (ssRNA)
# RNA: GGGAGUUCUACAGUCCGACGAUCGCUUCGAUAUCCGCAUGCUAUGUGUGUGUGUGUGUGAGAGAGAGAGAGAGAGAGCGAGCUAUGAAUGAAUGUGAGUGUGUGUGUGUGUGUGUGUGAGAGAGAGAGAGAGAGAGAGAGAGCUGUGAGUACACAUGGGUGCUGGUGUGGGACAGGAGCAGAUCUUGGUGGAGUGGGUCUACACUUGAGAUUUGUACUCGUUUGAGAGGCUGGGCAAUACUCAAUGCACUUUGGCAUUUGCAUGGUGUCUUCACAACAGCACAGCAAUAAACAUUGUGAUUGUCUCUUGCGGUCGCACUAGUGUGGAAUUCUCGGGUGUCAAGG
# B7: ENSMUSG00000022095.260|Fam160b2 (ssRNA)
# RNA: GGGAGUUCUACAGUCCGACGAUCGCUUCGAUAUCCGCAUGCUAGCGAGCUAUGAAUGAAUGUGAGUGUGUGUGUGUGUGUGUGUGUGUGAGAGAGAGAGAGAGAGAGCGAGCUAUGAAUGAAUGUGAGUGUGUGUGUGUGUGUGUGUGAGAGAGAGAGAGAGAGAGAGAGAGCUGUGAGUACACAUGGGUGCUGGUGUGGGACAGGAGCAGAUCUUGGUGGAGUGGGUCUACACUUGAGAUUUGUACUCGUUUGAGAGGCUGGGCAAUACUCAAUGCACUUUGGCAUUUGCAUGGUGUCUUCACUCUUGCGGUCGCACUAGUGUGGAAUUCUCGGGUGUCAAGG
# B8: ENSMUSG00000022095.258|Fam160b2 (ssRNA)
# RNA: GGGAGUUCUACAGUCCGACGAUCGCUUCGAUAUCCGCAUGCUAGUGAGAGAGAGAGCGAGCUAUGAAUGAAUGUGAGUGUGUGUGUGUGUGUGUGUGUGUGAGAGAGAGAGAGAGAGAGCGAGCUAUGAAUGAAUGUGAGUGUGUGUGUGUGUGUGUGUGAGAGAGAGAGAGAGAGAGAGAGAGCUGUGAGUACACAUGGGUGCUGGUGUGGGACAGGAGCAGAUCUUGGUGGAGUGGGUCUACACUUGAGAUUUGUACUCGUUUGAGAGGCUGGGCAAUACUCAAUGCACUUUGGCAUUUGCCUCUUGCGGUCGCACUAGUGUGGAAUUCUCGGGUGUCAAGG
# B9: ENSMUSG00000022095.259|Fam160b2 (ssRNA)
# RNA: GGGAGUUCUACAGUCCGACGAUCGCUUCGAUAUCCGCAUGCUAGAGAGAGCGAGCUAUGAAUGAAUGUGAGUGUGUGUGUGUGUGUGUGUGUGUGAGAGAGAGAGAGAGAGAGCGAGCUAUGAAUGAAUGUGAGUGUGUGUGUGUGUGUGUGUGAGAGAGAGAGAGAGAGAGAGAGAGCUGUGAGUACACAUGGGUGCUGGUGUGGGACAGGAGCAGAUCUUGGUGGAGUGGGUCUACACUUGAGAUUUGUACUCGUUUGAGAGGCUGGGCAAUACUCAAUGCACUUUGGCAUUUGCAUGGUGCUCUUGCGGUCGCACUAGUGUGGAAUUCUCGGGUGUCAAGG
# B10: ENSMUSG00000022095.266|Fam160b2 (ssRNA)
# RNA: GGGAGUUCUACAGUCCGACGAUCGCUUCGAUAUCCGCAUGCUAUGUGUGUGUGAGAGAGAGAGAGAGAGAGCGAGCUAUGAAUGAAUGUGAGUGUGUGUGUGUGUGUGUGUGAGAGAGAGAGAGAGAGAGAGAGAGCUGUGAGUACACAUGGGUGCUGGUGUGGGACAGGAGCAGAUCUUGGUGGAGUGGGUCUACACUUGAGAUUUGUACUCGUUUGAGAGGCUGGGCAAUACUCAAUGCACUUUGGCAUUUGCAUGGUGUCUUCACAACAGCACAGCAAUAAACAUUGUGAUUGUGUGGACCUCUUGCGGUCGCACUAGUGUGGAAUUCUCGGGUGUCAAGG
# Biological target: TDP-43 (Homo sapiens, UniProt Q13148 1-414)
# Sequence (Q13148 whole entry): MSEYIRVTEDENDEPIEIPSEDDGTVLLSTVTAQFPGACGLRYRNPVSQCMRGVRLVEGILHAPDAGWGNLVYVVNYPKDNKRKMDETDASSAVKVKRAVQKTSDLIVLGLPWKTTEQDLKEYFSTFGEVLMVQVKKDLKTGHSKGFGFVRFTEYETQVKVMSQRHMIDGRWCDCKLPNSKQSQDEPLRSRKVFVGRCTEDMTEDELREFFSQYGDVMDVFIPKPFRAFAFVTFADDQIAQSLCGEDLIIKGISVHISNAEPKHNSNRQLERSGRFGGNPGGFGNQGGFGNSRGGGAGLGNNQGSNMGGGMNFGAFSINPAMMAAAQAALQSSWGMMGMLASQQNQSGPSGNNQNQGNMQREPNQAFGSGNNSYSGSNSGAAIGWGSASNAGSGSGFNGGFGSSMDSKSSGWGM
# Experiment: RNA Bind-n-Seq with designed 260-mer pool; 25 mM Tris-HCl, 150 mM KCl, 3 mM MgCl2, BSA (printed 500 mg/mL), 20 units/mL SUPERase IN; pH not stated; 500 nM RNA pool, 1 h, 4 C; TDP-43 5, 50, 500 nM; high values mean tight binding
# Conditions: protein: recombinant; tags: SBP (GST cleaved off with PreScission; pGEX-GST-SBP)
# Procedure, shortened: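 Binding (R) is the ratio of each oligo's mapped-read-normalized abundance in the bound fraction to its abundance in the input. To obtain it, SBP-tagged recombinant TDP-43 (5, 50 or 500 nM) on streptavidin beads was incubated with 500 nM of an in vitro-transcribed 260-nt 3′ UTR oligo pool for 1 h at 4 °C in 25 mM Tris-HCl, 150 mM KCl, 3 mM MgCl2, BSA and SUPERase IN. The RNA retained after washing was released with biotin, then reverse transcribed, amplified by PCR and sequenced.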
row,Binder,binding signal
1,B1,0.453 R (bound/input frequency ratio)
2,B2,5.93 R (bound/input frequency ratio)
3,B3,9.41 R (bound/input frequency ratio)
4,B4,5.01 R (bound/input frequency ratio)
5,B5,5.78 R (bound/input frequency ratio)
6,B6,4.76 R (bound/input frequency ratio)
7,B7,7.36 R (bound/input frequency ratio)
8,B8,4.34 R (bound/input frequency ratio)
9,B9,5.88 R (bound/input frequency ratio)
10,B10,7.33 R (bound/input frequency ratio)

# From publication PMC12864922, “TDP-43 directly inhibits mRNA accumulation in neurites through modulation of mRNA stability”
